For orientation: inhibition means the drop in the measured response relative to a control, in per cent.

Out of some 65,000 compounds screened, about 100 (0.15%) were called active. What follows is part of a selection rich in actives, with near analogues and random picks from the rest. Values without a mark were called inactive.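 How the source made its calls: active means inhibition above about 50% (limit read from the data); inconclusive means inhibition over screen mean plus 3 SD, below that limit; inactive means the rest.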

Experimental findings from PubChem BioAssay AID374 (University of Pittsburgh Molecular Library Screening Center, 2006) are described below.

Chain of Dual specificity protein phosphatase 1 (Homo sapiens) (P28562 whole entry, looked up): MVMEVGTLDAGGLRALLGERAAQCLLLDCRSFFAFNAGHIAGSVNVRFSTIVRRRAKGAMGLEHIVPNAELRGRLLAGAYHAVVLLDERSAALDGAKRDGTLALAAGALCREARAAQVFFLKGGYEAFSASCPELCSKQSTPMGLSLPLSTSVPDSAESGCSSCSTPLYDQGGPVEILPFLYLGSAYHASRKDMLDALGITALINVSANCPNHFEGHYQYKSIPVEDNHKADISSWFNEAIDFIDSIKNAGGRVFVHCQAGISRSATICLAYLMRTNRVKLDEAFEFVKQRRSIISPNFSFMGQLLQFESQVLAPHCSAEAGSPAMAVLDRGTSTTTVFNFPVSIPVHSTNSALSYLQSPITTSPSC

This test addresses Dual specificity protein phosphatase 1 (Homo sapiens) (UniProt P28562). The test can be described thus: blockers of human DUSP1 activity – biochemical, in vitro, primary screen (AID 374).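 Further: 0% = DMSO max control wells and 100% = wells with enzyme stopped by NaOH.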 The note with it: recombinant MKP-1, OMFP hydrolysis fluorescence; hits give high values;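 compounds tested at a single concentration somewhere between 10 and 100 µM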.
Take `CCCOc1cccc(C(=O)Nc2nnn(CCC)n2)c1`: the inhibition is -1.6%. As for `Cn1c(SCC(=O)c2cccs2)nnc1-c1ccco1`, the figure is 0.18%; as for `Cn1c(SCc2c(F)cccc2Cl)nnc1-c1cnccn1`, 4.26%.

As to `Cn1cccc1C(=O)NC(=O)COC(=O)Cc1coc2ccc3ccccc3c12`, the inhibition is 31.4%. For the compound `Cc1cccc(C)c1NC(=O)N1CC=C(n2c(=O)[nH]c3ccccc32)CC1`, the inhibition is -1.96%.

Consider `COc1ccccc1C1/C(=C(/O)c2ccc(C)cc2)C(=O)C(=O)N1Cc1ccco1` (centres undefined), for which the inhibition is 22.9%. As for `CC(CN1CCCCC1)OC(=O)c1ccccc1Cl` (centres undefined), the inhibition was -18.9%. As for `Cc1ccc(C(=O)NCCNS(=O)(=O)c2ccccc2)cc1`, the inhibition is 9.54%. Turning to `CCc1ccccc1N(CC(=O)NCCSCc1ccco1)S(C)(=O)=O`, the inhibition is -0.33%.

Turning to `CNC(=O)Nc1cc(C(C)(C)C)no1`, the inhibition is -18.9%.

Take `Cn1c(=O)c(C(=O)Nc2ncccn2)c(O)c2ccccc21`: the inhibition was 1.1%. Next, `CN1c2ccccc2-c2nc3ccccc3n2C1c1ccco1` (centres undefined): -25.5%; `CCN(CC(=O)NC(C)C)C(=O)CCNC(=O)c1ccc(Cl)cc1`: 24.3%; `COc1ccc(OC)c(C(=O)c2coc3ccc(OC)cc23)c1`: 3.61%. Regarding `Cc1c(C)c2cc3c4c(oc3c(C)c2oc1=O)CCCC4`, the inhibition is 10%. As for `CCOc1cc(/C=N/n2cnnc2)c(Br)cc1O`, the inhibition is -7.39%. As for `O=S1(=O)CC(NCc2ccccc2)C(Nc2ccc(Cl)cc2)C1` (centres undefined), the figure is -10.7%; as for `COc1ccc(NC(=O)c2c(SC)nsc2SC)cc1`, 0.33%; as for `CC(C)[C@H](NC(=O)Nc1ccc(S(N)(=O)=O)cc1)C(=O)O`, -4.12%. In the case of `CCOc1ccc(OCc2ccc(C(=O)Nc3cccc(C)n3)o2)cc1`, the inhibition is -1.14%. As for `O=C(Oc1ccc2c(c1)CCC2)N1CCOCC1`, the inhibition is -9.77%. As to `COCCCNC(=O)CCc1nc2cccnc2n1Cc1ccc(OC)cc1`, the inhibition was 2.57%. In the case of `CCN(CC)P(=O)(C(NC(=O)OC)C(F)(F)C(F)(F)C(F)(F)C(F)F)N(CC)CC` (centres undefined), the inhibition was 32.7%.

For `CSC1=N/C(=C\C=C\c2cccs2)C(=O)S1`, the inhibition was -1.19%. Next, `CCOC(=O)Cn1c(=O)oc2cc(S(=O)(=O)NCC3CCCO3)ccc21` (centres undefined): -10.8%; `COc1ccccc1N1CCN(C(=O)CSc2nnc(-c3ccoc3C)o2)CC1`: 2.49%; `Cn1c(C(=O)N2CCC(C(N)=O)CC2)cc2c(=O)n(C)c3ccccc3c21`: 8.99%. Turning to `CCN(CCCNC(=O)C1CCN(S(=O)(=O)c2cnc[nH]2)CC1)c1ccccc1`, the inhibition is -3.93%.

As to `CC(=O)OCc1cc(=O)n(C)c(=O)n1C`, the inhibition was 15.5%. As for `Cc1nnc(SCC(=O)N2CCc3ccccc32)n1-c1ccccc1`, the figure is 17.3%; as for `O=C(O)CN(Cc1ccco1)S(=O)(=O)c1ccc(F)cc1`, -3.94%; as for `O=S(=O)(c1cccs1)N1CCc2ccccc2C1`, 1.16%. In the case of `Cc1oc2nc(SCC(=O)NCc3cccnc3)nc(N)c2c1C`, the inhibition is 32.5%. As for `CC/C(=N\O)C(C)(C)/[N+]([O-])=C/c1ccc(Br)cc1`, the figure is 4.53%; as for `CC(C)COC(=O)c1ccc(NC(=O)C2C3C=CC(C3)C2C(=O)O)cc1` (centres undefined), 23.6%. For `CCOC(=O)c1cc2c(n(-c3ccc(C)cc3)c1=O)CCCC2=O`, the inhibition was 3.58%. Regarding `Cc1nn(-c2ccccc2)c2c1C(=O)NC(=O)C(C)(C)C2`, the inhibition is -21.3%. As for `CCOC(=O)N1CCN(C(=O)CN(c2ccc(C)c(C)c2)S(=O)(=O)c2ccccc2)CC1`, the figure is 12.6%; as for `CCn1c(SCC(=O)Nc2cc(C)c(Cl)cc2OC)nnc1-c1ccco1`, 13%. `Cc1n[nH]c(C)c1S(=O)(=O)N1CCCC(C(=O)NCC2COc3ccccc3O2)C1` (centres undefined): the inhibition was 2.75%. In the case of `O=C(CSc1nc2[nH]ncc2c(=O)n1-c1ccccc1)N1CCCc2ccccc21`, the inhibition is 50.2% (active). As for `Cn1c(C(=O)NCCN2CCc3ccccc3C2)cc2c(=O)[nH]c3ccccc3c21`, the figure is 31%. As for `O=C(NC(=O)c1ccc(Cl)c(Cl)c1)OC1CCS(=O)(=O)C1` (centres undefined), the figure is 0.18%. Regarding `CC1=NCCN1S(=O)(=O)c1ccc(Br)c(C)c1`, the inhibition was -0.35%. As for `CCOc1ccc2nc(SC(CC)C(=O)Nc3cc(C)on3)sc2c1` (centres undefined), the figure is 2.57%; as for `CCn1c(Cc2ccccc2)nnc1SCc1nc2ccccc2c(=O)[nH]1`, 7.32%. As for `COc1cccc(N2CCN(C3CC(=O)N(c4ccc(Cl)cc4)C3=O)CC2)c1` (centres undefined), the figure is 9.47%; as for `COc1ccc(C(c2nnnn2Cc2cccs2)N2CCN(c3ccccc3)CC2)cc1OC` (centres undefined), -17.2%. Next, `COc1ccc(C(=O)N(Cc2ccc(N(C)C)cc2)C2CCS(=O)(=O)C2)cc1` (centres undefined): 0.01%.

With `CCN1C(=O)CS/C1=N\c1nccs1`, the inhibition is 2.24%. `CC(C)C(C(=O)NC1CCCCC1)N(CC1CCCO1)C(=O)CNS(=O)(=O)c1ccc(F)cc1` (centres undefined): the inhibition is 42%.

For `Cn1c(=O)c2c(nc(OCc3cccnc3)n2Cc2ccccc2)n(C)c1=O`, the inhibition was -22.4%.

As for `CC(=NC1CCN(Cc2ccccc2)CC1)c1c(O)[nH]c(=O)[nH]c1=O`, the inhibition was -4.49%.

Take `COCCCNC(=O)CSc1nc2ccc(N3CCOCC3)cc2c(=O)n1CCc1ccccc1`: the inhibition is 25.1%. As for `Cc1ccc(C(=O)Nc2ccccc2C(=O)NC2CCCCC2)cc1S(=O)(=O)N1CCOCC1`, the figure is 15.1%; as for `CCSC(C)CC1C/C(=N/O)c2c(C)noc2C1` (centres undefined), 12.5%; as for `CC(C)(C)n1nc2c(c1NC(=O)c1ccc(S(=O)(=O)N3CCCC3)cc1)CS(=O)C2` (centres undefined), 1.54%.

As for `CC1(C)CC(=O)C=C(NCCCN2CCCC2=O)C1`, the inhibition was -21.7%.

Regarding `C=C(C)Cn1c(N2CCCC2)nc2c1c(=O)[nH]c(=O)n2C`, the inhibition was 4.46%. For `CCOc1ccc(C(=O)NC2CCN(S(=O)(=O)CC)CC2)cc1`, the inhibition is -10.3%. For the compound `COc1ccc(CCN2CNc3c(c(=O)n(C)c(=O)n3C)C2)cc1OC`, the inhibition was -8.44%. As for `O=C(CCC(=O)N1CCN(S(=O)(=O)c2ccccc2)CC1)NC1CCCc2ccccc21` (centres undefined), the figure is 28.7%.

As to `CCCN1C(=O)C(NS(=O)(=O)c2ccc(N)cc2)(C(F)(F)F)C(C(=O)OC)=C1C` (centres undefined), the inhibition is 7.02%. Next, `Cc1ccnc(N2CCN(C(=O)CSc3nc4ccccc4nc3N3CCCCC3)CC2)c1`: 6.59%. For the compound `CCOC(=O)C1CCN(C(=O)CSc2cc(=O)n(C)c3ccccc23)CC1`, the inhibition was 3.52%. Take `O=C(Nc1cnccn1)c1cccnc1`: the inhibition is 35.7%. Take `C=CCn1c(COc2ccccc2F)nnc1SCC(=O)N1CC(=O)Nc2ccccc21`: the inhibition was 2.2%. Take `Nn1c(SCC(=O)NC(=O)NC2CCCC2)nnc1-c1ccccc1F`: the inhibition is -5.68%. As for `CN1C(=O)c2ccc(NC(=O)C3CCCCC3)cc2C1=O`, the figure is 16.2%; as for `CCc1nc(C)cn1S(=O)(=O)c1cc(OC)c(C)cc1C`, -31.2%; as for `Cc1cc(C)c(NC(=O)CS(=O)CC(=O)Nc2cccnc2)c(C)c1` (centres undefined), -12.3%. Next, `CCCCn1c(SCC(=O)NCC2CCCO2)nc2ccc(N3CCOCC3)cc2c1=O` (centres undefined): 20.6%. Next, `CCC(=O)Nc1ccccc1N1CCN(S(C)(=O)=O)CC1`: 6.41%; `COc1ccc(OC)c2sc(NC(=O)C3COc4ccccc4O3)nc12` (centres undefined): 10.2%. For the compound `COC(=O)C1=C(C)NC(=O)NC1/C=C/c1ccccc1` (centres undefined), the inhibition was -8.21%. As for `O=C1c2cccnc2C(Nc2ccc(S(=O)(=O)N3CCCCCC3)cc2)N1Cc1ccccc1` (centres undefined), the inhibition is 51.4% (active). As for `C[C@H](NC(=O)OC(C)(C)C)c1nnc(SCC(=O)Nc2ccc(Br)cc2)o1`, the figure is 13%; as for `CCCc1[nH]nc2c1C(c1c(C)nn(-c3ccccc3)c1Cl)C(C#N)=C(N)O2` (centres undefined), -4.58%; as for `COc1ccc(-c2nnc(SCC(=O)c3ccco3)n2-c2ccccc2)cc1`, 1.42%. As for `Cc1cc(N2C(=O)c3ccc(C(=O)NCc4ccccc4)cc3C2=O)no1`, the figure is 6.5%; as for `CCOC(=O)N1CCN(Cc2oc(CO)cc(=O)c2O)CC1`, 30.4%. For the compound `CC(C)CNC(=O)C1CCCN(S(=O)(=O)c2ccc(-n3cnnn3)cc2)C1` (centres undefined), the inhibition is 10.4%. On to `Cc1ccc(C(C(=O)NCc2ccco2)N(CC2CCCO2)C(=O)Cn2nnc3ccccc32)cc1` (centres undefined), for which the inhibition is 4.86%. Regarding `CCO/C([O-])=N/c1c[n+](N2CCOCC2)no1`, the inhibition was -14.5%. As to `COc1ccc(S(=O)(=O)N2CCCC2)c(C)c1C`, the inhibition is 2.42%. As for `CC(C)C[C@H](NC(=O)Nc1cccc(C(F)(F)F)c1)C(=O)O`, the figure is -11.4%.

On to `Nc1ncc(-c2cc3ccccc3oc2=O)s1`, for which the inhibition is -7.46%. Next, `CCCC(=O)Nc1c(O)c2ccccc2[nH]c1=O`: 24%; `Cc1cccc(N)c1SC1CCCCC1O` (centres undefined): -21.7%. Regarding `COc1ccccc1-n1cnc2cc(NS(=O)(=O)c3ccccc3)ccc21`, the inhibition was -7.71%.

For the compound `COc1ccc(OCC(=O)N2CCN(C(=O)COc3ccccc3)CC2)cc1`, the inhibition was 3.4%.

For `COCCOC(=O)C1=C(C)N=c2s/c(=C\c3cccs3)c(=O)n2C1c1cccs1` (centres undefined), the inhibition was -3.72%. Next, `CNC(=O)C1CC(=O)N(Cc2ccc3c(c2)OCO3)C(=Nc2ccc(F)cc2)S1` (centres undefined): 4.87%; `COc1ccc2c(CC(=O)Nc3nnc(C4CC4)s3)coc2c1`: 11.4%; `Cn1c(SCC(=O)Nc2cccc(O)c2)nnc1-c1ccc(S(=O)(=O)N2CCOCC2)cc1`: -24.3%. For `O=C(Nc1ccccc1)N(Cc1cccnc1)Cc1ccco1`, the inhibition is 19.6%. Next, `CC(C)Cn1c(CCC(=O)O)ccc1-c1cccs1`: -3.65%. As for `CCc1ccc(NC(=O)CSc2nc3ccccc3c(=O)n2CCN2CCOCC2)cc1`, the figure is 52.5% (active); as for `CC(=O)Nc1ccc(S(=O)(=O)Nc2nc3n(n2)C(c2ccccc2)CC(=O)N3)cc1` (centres undefined), -6%.
